Screening results as filed in PubChem.
ATXN2 expr inh = ATXN2 expression inhibition | HEK-293 ATXN2-luciferase reporter, luminescence, 24 h | 0.72% of 360,000 active | Potency, µM (titrated, usually from 57 µM), inactives show top-dose activity change, negative = inhibition, actives largely listed as inhibitors; also: potency is read from the fitted curve at half-maximal effect; % is scaled to controls: 0 for no effect and ±100 for the full control effect; nearly all actives have a fitted effect of over 55% in size
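qHTS (up to 57 uM final) was run with 24 h compound exposure of reporter cells at 37 °C. Each well was multiplexed: SteadyGlo luminescence measured ATXN2-luciferase expression after a fluorogenic Gly-Phe-AFC viability readout (25 uM final).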
S2 tox = reduces viability in counter-screen for ATXN expression inhibitors; S2 cells (HEK-293 line with an ATXN2-luciferase reporter) viability, CellTiter-Fluor protease fluorescence, 24 h; Potency, µM (doses to about 56.7 µM), actives largely listed as cytotoxic; 0.49% of 400,000 active; AID 651635; also: potency is read from the fitted curve at half-maximal effect; nearly all actives have a fitted effect of over 40% in size
USP2a block = blocks human ubiquitin-specific protease USP2a; O75604; USP2 core, Ub-CHOP2 coupled fluorogenic reporter, 485/531; Potency, µM (series often up to 38.3 µM), for inactives: top-dose activity change, negative = inhibition, usual class: inhibitors; 0.01% of 330,000 active;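 also: potency is read from the fitted curve at half-maximal effect; plate controls were DMSO wells for no effect and full inhibition by NEM control for full effect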
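Deubiquitinase activity read as fluorescence (485/531 nm) after Ub-CHOP2 cleavage activates the enterokinase reporter on its substrate; USP2 core 10nM, Ub-CHOP2 and substrate 25nM each, 30min compound preincubation then 60min RT; data normalized to NEM, curves fitted.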
USP1-UAF1 inh = inhibitors of human USP1/UAF1 deubiquitinase; O94782; recombinant USP1/UAF1, Ub-Rhodamine cleavage fluorescence; Potency, µM (doses to about 57.1 µM), for the others: at the top dose activity change, negative = inhibition, most hits filed as inhibitors; 0.23% of 390,000 active; AID 743255; also: potency is read from the fitted curve at half-maximal effect; % is scaled to controls: 0 for no effect and ±100 for the full control effect; nearly all actives have a fitted effect of over 60% in size
Target sequence (O94782 whole entry, looked up): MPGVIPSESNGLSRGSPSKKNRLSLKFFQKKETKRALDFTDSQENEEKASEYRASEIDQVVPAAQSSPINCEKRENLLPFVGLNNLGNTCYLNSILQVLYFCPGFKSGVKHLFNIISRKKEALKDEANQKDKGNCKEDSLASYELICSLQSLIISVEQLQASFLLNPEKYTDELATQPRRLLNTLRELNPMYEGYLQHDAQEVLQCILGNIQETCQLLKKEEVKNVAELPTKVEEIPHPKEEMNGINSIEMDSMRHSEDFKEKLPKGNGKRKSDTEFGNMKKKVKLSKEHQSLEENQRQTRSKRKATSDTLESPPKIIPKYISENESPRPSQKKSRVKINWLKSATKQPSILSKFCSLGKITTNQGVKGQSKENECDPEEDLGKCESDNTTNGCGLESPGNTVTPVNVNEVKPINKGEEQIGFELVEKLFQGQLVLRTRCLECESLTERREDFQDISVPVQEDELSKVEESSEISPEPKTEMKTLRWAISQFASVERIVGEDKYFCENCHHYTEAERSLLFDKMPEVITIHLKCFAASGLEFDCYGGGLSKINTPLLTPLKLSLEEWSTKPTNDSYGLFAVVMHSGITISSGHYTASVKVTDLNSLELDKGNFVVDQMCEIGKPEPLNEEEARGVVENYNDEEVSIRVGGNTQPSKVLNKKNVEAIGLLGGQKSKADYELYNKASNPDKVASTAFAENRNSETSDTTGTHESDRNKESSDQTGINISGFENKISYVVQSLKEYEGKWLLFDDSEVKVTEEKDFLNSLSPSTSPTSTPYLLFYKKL
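1 nM enzyme complex + cpd, 15 min RT; start with Ub-Rho 150nM final; kinetic fluorescence ex 480/em 540, 6 reads q60 s. Buffer 50mM HEPES pH 7.8, 0.5mM EDTA, 0.1 mg/ml BSA, 1mM TCEP, 0.01% Tween-20.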
IL-1B inflam inh = inhibitors of inflammasome signaling (IL-1 beta secretion). 4.7% of 360,000 active. THP-1 LPS/ATP IL-1B secretion, AlphaLISA, 16 h; active compounds read low. activity change, % at 57.5 µM; in the data active = activity change below about -50%; inconclusive = mostly about -30% to -49%; also: % is scaled to controls: 0 for no effect and ±100 for the full control effect
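THP-1 cells pretreated 1 hr with compounds (up to 57.5 uM final), then stimulated with LPS (250 ng/mL final) plus ATP (1.25 mM final); secreted IL-1B measured by AlphaLISA after 16 hr, decreased signal indicating inhibition.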
* = called active by the depositor; i = inactive; ? = inconclusive; . = no result given; ! = not confirmed by another sample; [ ] = dose if it differs, or a comment. The list is not random: actives were taken first. Their share in the collection is about 4.8%. Unless noted, calls follow the shape of the dose curve; as a rule, active = well fitted curve in the direction sought with a large enough effect; inconclusive = small, poorly fitted or top-dose-only effect, or another doubt; inactive = no such curve, though single readings can be large; an effect the other way counts as inactive or inconclusive.

SMILES | ATXN2 expr inh | S2 tox | USP2a block | USP1-UAF1 inh | IL-1B inflam inh
C[C@H]1COC(=O)[C@H](Cc2ccc(F)cc2)CC/C=C/C[C@@H](CC(=O)N(CCO)Cc2ccccc2)C(=O)N1 | 3% | ? | -8% | ? | 18
Cc1ccc(C(=O)N[C@@H](C)CN2C3=NC[C@H](Cc4ccccc4)N3C[C@H]2Cc2ccc(O)cc2)cc1Br | 25µM* | . | -3% | -8% | -14
CC1CC(C)(O)CC(C(O)CC2CC(=O)NC(=O)C2)C1=O (centres undefined) | ? | ? | . | -11% | -101*
CN1CCC2(CC1)c1ccccc1-c1ccccc12 | -23% | i | . | -4% | -67*
COc1cccc(CCNCc2ccc(SC)cc2)c1 | -29% | i | 3% | -17% | -65*
Cc1cccc(N2C(=O)NC(=O)/C(=C\c3cccn3-c3ccc(Cl)cc3)C2=O)c1 | ? | ? | 3% | -19% | -90*
Cn1cc(NC(=O)CCl)cn1 | -22% | ? | 2% | -1% | -102*
C[C@]12CC[C@H](O)C[C@H]1CC[C@@H]1[C@@H]2C[C@@H](O)[C@]2(C)[C@@H](C3=CC(=O)OC3)CC[C@]12O | ? | ? | 1% | -28% | -66*
CCCCCN1C(=O)c2cc(OC)ccc2[C@@]2(C(=O)OCC)Cc3cc(OC)ccc3[C@@H]12 | ? | . | . | . | -69*
CSC1=NC(C)(C)CC2(C)Nc3ccccc3N12 (centres undefined) | 3% | ? | -7% | -17% | ?
COc1cccc2c1O[C@H]1C(=O)CC[C@H]3CN(C)CCC231 (some centres undefined) | 1% | i | . | . | .
O=C(c1cc(C(=O)NCc2ccc(Cl)cc2)c(=O)n(Cc2ccc(Cl)cc2)c1)c1cc(F)ccc1O | -27% | i | 0% | -12% | -18
Cc1cccc(-c2nc3ccc(C(=O)N4CCC5(CC4)OCCO5)cc3nc2-c2cccc(C)c2)c1 | -10% | i | -8% | -23% | -77*
CN1CSC(=S)N(C)C1 | -18% | i | . | -5% | -95*
CC(C)CNc1c2c(nc3ccccc13)CCC2 | ? | i | 2% | -36% | -60*
C[C@H]1CCC[C@@H](O)CCC/C=C/c2cc(O)cc(O)c2C(=O)O1 | 14µM* | ? | 1% | -12% | ?
COc1cc(-c2nc3ccc(Cl)cn3c2Nc2ccc3c(c2)OCCO3)ccc1O | -10% | ? | . | -23% | .
CC1Oc2cc3c(-c4c(O)cc(O)c5c(O)c6c(cc45)OC(C)C(C)C6=O)c(O)cc(O)c3c(O)c2C(=O)C1C (centres undefined) | 11µM* | ? | ? | 13µM* | ?
CCN1C[C@]2(C)CC[C@H](OC)[C@@]34[C@@H]2[C@H](OC(C)=O)[C@]2(OCO[C@@]25C[C@@H](OC)[C@@H]2C[C@@]3(O)[C@H]5[C@@H]2OC)[C@H]14 | . | i | . | . | .
O=C(CCCCl)c1ccc(F)cc1 | 16% | i | . | . | .
CN1[C@@H]2CC(OC(=O)[C@H](CO)c3ccccc3)C[C@H]1[C@@H]1O[C@@H]12 (some centres undefined) | 3% | i | -1% | -19% | 5
C/C(=C\c1ccc(N(C)C)cc1)[N+](=O)[O-] | 32µM* | . | 1% | 1% | -107*
CNC(=O)Oc1ccc(-c2cn3cc(C)ccc3n2)cc1 | 8.9µM* | i | 4% | -2% | ?
CC[C@@H](C)[C@H](C(CC(=O)N1CCCC1[C@@H](OC)[C@H](C)C(=O)N[C@H](Cc1ccccc1)c1nccs1)OC)N(C)C(=O)[C@H](NC(=O)[C@@H](C(C)C)N(C)C)C(C)C (some centres undefined) | 9% | ? | . | -11% | 41
COc1ccc(OC)c(CC(C)N)c1 (centres undefined) | 2%[116 µM] | ? | . | . | .
SMILES | ATXN2 expr inh | S2 tox | USP2a block | USP1-UAF1 inh | IL-1B inflam inh
CC[C@H]1C[C@H]2[C@@H]3CCC4=CC(=O)CC[C@@H]4[C@H]3CC[C@]2(C)[C@H]1O | -18% | i | . | . | .
Cc1occc1C(=O)Nc1cccc(-c2nc(CNC(=O)c3cccc(C#CC(C)(C)O)c3)c(C)o2)c1 | . | 32µM* | . | . | .
CCC1(C)CC(=O)NC(=O)C1 | . | i | . | . | .
Cc1ccc(-c2cc(-c3ccccc3)cc(-c3ccccc3)[n+]2-c2ccc(C(=O)O)cc2)cc1 | 5% | i | 1% | -6% | 16
C[N+]1(CCF)[C@@H]2CC[C@H]1CC(OC(=O)C(O)(c1ccccc1)c1ccccc1)C2 (some centres undefined) | 4% | i | . | . | .
COc1ccc(NC(=O)CCOc2cc(C)ccc2C)cc1S(=O)(=O)N1CCCCC1 | -24% | ? | -5% | -24% | -54*
COC(=O)C1CN(C#N)N(c2ccc(Cl)cc2)C12c1ccccc1-c1ccccc12 (centres undefined) | 4µM* | 4µM* | -11% | -26% | -97*
CC(Cc1ccccc1Sc1ccccc1)N(C)C (centres undefined) | -13% | ? | 1% | -10% | ?
Fc1ccc(C2=CCN(C(c3cccs3)c3nnnn3CCc3ccccc3)CC2)cc1 (centres undefined) | ? | . | 5% | -26% | -61*
O=C(COC(=O)Cc1ccccc1)Nc1cc(S(=O)(=O)N2CCCCC2)ccc1Cl | -9% | i | 0% | -11% | -9
CCOC(=O)[C@]12Cc3cc(Cl)ccc3[C@H]1N(Cc1ccccc1)C(=O)c1ccccc12 | -25% | i | . | -18% | -15
CCOC(=O)[C@]12Cc3ccccc3[C@H]1N(Cc1ccccc1)C(=O)c1cc(F)c(F)cc12 | ? | ? | . | . | -67*
Cc1cc2oc(=O)cc(-c3ccccc3)c2c(C)c1-c1ccc(CO)cc1 | -14% | ? | -14% | -32% | 14
Cc1ccc(S(=O)(=O)N(CC(=O)NCCSc2ccc(Cl)cc2)c2ccccc2C)cc1 | -22% | ? | . | ? | .
CCOc1cc2c(cc1OCC)-n1cccc1C(c1ccc(C(C)C)cc1)NC2 (centres undefined) | ? | ? | -10% | -17% | -94*
O=C1/C(=C\c2ccncc2)N2CCC1CC2 | . | i | 1% | -16% | -5
CN1CCN(c2cccc3c2C(=O)c2ccccc2C3=O)CC1 | ? | ? | 4% | -7% | -60*
CC12CCC(O)CC1CCC1C2CCC2(C)C(C3=CC(=O)OC3)CCC12O (centres undefined) | 0.84µM* | ? | . | -13% | -65*
Cc1cccc(N2C(=O)/C(=C/c3ccc(CN(CCC#N)S(C)(=O)=O)o3)C(=O)NC2=S)c1 | -5% | i | -1% | 25µM* | 2
CC(=O)N(C)c1cccc(-c2ccnc3c(C(=O)c4cccs4)cnn23)c1 | 76% | . | . | . | .
